In PubChem BioAssay (NCI):
Compounds without any hit were thinned out: in the full panel of roughly 83,000, 20% have a hit.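 In brief: 96-well plates, 48 h treatment, single concentration, percent growth endpoint.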 Unmarked numbers belong to inactive results. Calls of active or inactive are those of the source. Rule for the calls: active = growth percent below 10; inactive = the rest.

Columns and labels:
Test in all cases: NCI-60 one-dose screen, 48 h (100 = growth as untreated, 0 = no growth, -100 = all killed)
Settings in all cases: 10 µM unless noted
[1] = test system: NCI-H23 lung
[2] = test system: NCI-H226 lung
[3] = test system: NCI-H322M lung
[4] = test system: HOP-62 NSCLC
[5] = test system: NCI-H460 lung
[6] = test system: HOP-92 NSCLC
[7] = test system: NCI-H522 lung
[8] = test system: A549/ATCC NSCLC
[9] = test system: 786-0 renal
[10] = test system: COLO 205 colon

Row | Structure (SMILES) | growth [1] | growth [2] | growth [3] | growth [4] | growth [5] | growth [6] | growth [7] | growth [8] | growth [9] | growth [10]
1 | CC(=O)C[n+]1cccc2c3ccccc3ccc21 | 85.4% | 97% | 89.7% | 109% | 82.4% | 85.2% | 82.7% | 56.9% | 94.8% | 70.5%
2 | COc1ccc(Nc2nnc(-c3c[nH]c4ccccc34)o2)cc1 | 82.7% | 74.9% | 89.8% | 77.8% | 96.3% | 84.5% | 32.2% | 89.3% | 91.9% | 113%
3 | COc1ccc2[nH]c(=O)cc(-n3ncc(C(=O)/C=C/c4cc(OC)c(OC)c(OC)c4)c3C)c2c1 | -45.1% (active) | -21.7% (active) | 5.89% (active) | 0.688% (active) | -30.4% (active) | 44.2% | -81.1% (active) | 8.31% (active) | -15% (active) | -92.5% (active)
4 | COc1ccc2c(c1)C(Sc1ccc(Br)cc1)c1c(nc(N)c(C#N)c1N)O2 (stereo not given) | 79.1% | 83.1% | 84.2% | 93.7% | 82.4% | 111% | 77.1% | 89.7% | 83% | 90%
5 | COc1ccc(S(=O)(=O)Nc2ccc(-c3ccc4c(c3)NC(=O)/C4=C\c3ccc[nH]3)cc2)cc1OC | -25.1% (active) | -37.8% (active) | 31.6% | 0.497% (active) | -52.5% (active) | 5.85% (active) | 2.96% (active) | -25.8% (active) | -9.09% (active) | 39.8%
6 | N#Cc1cc(-c2ccnc(Nc3ccc(N4CCN(C5COC5)CC4)cc3)n2)ccc1N1CCCC1 | 82.9% | 71% | 63.9% | 64.3% | 49.9% | 52.5% | 65.6% | 67.3% | 16.9% | 86.1%
7 | COc1ccc(NC(=O)Cn2c(/C=C/c3cccc(OC)c3)nc3ccccc3c2=O)cc1 | 40.8% | 1.28% (active) | 42.3% | -11.5% (active) | 15.2% | 3.74% (active) | 27.3% | 12.8% | -70.7% (active) | 71.6%
8 | O=C(NC(=S)N1CCN(c2ncnc3c2cnn3-c2ccccc2)CC1)c1ccc(Br)cc1 | 64.4% | 60.6% | 75.4% | 37.4% | 69.2% | 47.2% | 60.9% | 80.6% | 72% | 98.7%
9 | Oc1ccc(Cl)c(Nc2ncnc3c2cnn3CC(Cl)c2ccc(Br)cc2)c1 (stereo not given) | 65.8% | 84% | 67% | 58.1% | 67.1% | 8.3% (active) | 52.6% | 53.9% | 63.9% | 90.9%
10 | O=C(NNC(=S)NCCc1ccccc1)c1ccc(OCc2nc3ccc(Cl)cc3[nH]2)cc1 | 66.3% | 97.7% | 88.8% | 97.4% | 82.3% | 144% | 78.7% | 73.8% | 79.1% | 131%
11 | COc1ccc(-c2nc3ccc(-c4nnc(SCC(=O)Nc5ccc(/C(C)=N\O)cc5)o4)cc3[nH]2)cc1 | 42.6% | 77.5% | 46.5% | 77% | 59.1% | 104% | 40.1% | 74.2% | -62.1% (active) | 107%
12 | Cc1ccc(N=Nc2c(N)nn3c(-c4cc5cc(Br)ccc5oc4=O)ccnc23)cc1 | 21.7% | -26.3% (active) | 83.6% | 47.7% | 34.9% | 73.6% | 11.7% | 113% | 56.8% | 100%
13 | CN1CCN(CCS(=O)(=O)Nc2cc(-c3ccc4ncnc(Nc5ccc(F)c(Cl)c5)c4c3)cnc2Cl)CC1 | 13% | 48.9% | -15.5% (active) | 39.9% | 54.7% | -10.2% (active) | 10.1% | 55.6% | 19.4% | -31.9% (active)
14 | ClC(Cn1ncc2c(Nc3cccc(Br)c3)nc(SCCN3CCOCC3)nc21)c1ccc(Br)cc1 (stereo not given) | -20.2% (active) | 32.2% | 47.5% | -12.9% (active) | 27.6% | -18.9% (active) | 13.9% | 15.7% | -66.5% (active) | -79.2% (active)
15 | COc1cc(CNC(=O)C[C@H](C)CCC=C(C)C)ccc1OCc1cn(-c2ccccc2F)nn1 | 68.3% | 73.3% | 92.7% | 46.7% | 89% | 4.63% (active) | 57.1% | 80.6% | 43.6% | 112%
16 | CC1=C(C)C(=O)C(NCCN2CCOCC2)=C(Br)C1=O | -0.608% (active) | 67.1% | 91.5% | 87.2% | 98% | 38.7% | -18.4% (active) | 87.6% | 100% | 130%
17 | Nc1cc2ccccc2c(=O)n1NC(=O)c1ccc(Br)cc1 | 81.8% | 69% | 74.4% | 101% | 98.6% | 103% | 96.7% | 100% | 107% | 114%
18 | COc1ccc(C2=NN(C(=O)[C@H]3[C@@H](c4ccco4)c4sc(=O)[nH]c4S[C@@H]3C)C(c3ccc4ccccc4c3)C2)cc1 (stereo not given in full) | 33.8% | 29.3% | 49.1% | 59.7% | 23.8% | 29.1% | 4.06% (active) | 17.6% | 44.6% | 7.92% (active)
19 | O=[N+]([O-])c1cccc(-c2nnc3c(/C=C/c4ccc(F)cc4)nc4ccccc4n23)c1 | 91.7% | 98.6% | 101% | 97.9% | 90.3% | 80% | 81% | 95% | 93.5% | 126%
20 | O=C(Cn1c(-c2ccccc2)nc2ccccc21)N=Nc1c(O)[nH]c2ccc(Br)cc12 | 3.3% (active) | -59.9% (active) | -6.14% (active) | -68.1% (active) | -29.9% (active) | -60.6% (active) | 29.5% | 8.52% (active) | -56.2% (active) | -66.9% (active)
21 | CCCCCCCCc1ccc(C(=O)Nc2cccc(O)c2)cc1 | 78.9% | 67.8% | 95.9% | 101% | 90.5% | -4.35% (active) | 23% | 90.3% | 73.5% | 121%
22 | OC1CCC(Cn2c(C(F)(F)F)cc3c(Cl)ncnc32)CC1 (stereo not given) | -26% (active) | 64.4% | -13.9% (active) | 13.3% | -43.6% (active) | 78.2% | -81.3% (active) | 94% | 92.7% | 60.2%
23 | CC(C)(C)C(=O)c1c2c(c3ccc4c5ccccc5ccc4n13)C(=O)c1ccccc1C2=O | 73.5% | 73.1% | 97.5% | 84.6% | 55.9% | 104% | 91.5% | 84.9% | 109% | 102%
24 | Nc1nnc(-c2cncc(Br)c2)c(-c2c[nH]c3ccc(Cl)cc23)n1 | 84.5% | 74% | 80.9% | 91.9% | 86.9% | 90.9% | 68.1% | 82.9% | 73.9% | 113%
25 | O=C(OCCOCCO)N(c1cccc(Br)c1)c1nc(SCCN2CCOCC2)nc2c1cnn2CC(Cl)c1ccc(Br)cc1 (stereo not given) | -0.582% (active) | 32.1% | 50.9% | 32.9% | 8.55% (active) | 30.9% | -40.9% (active) | 15.2% | -4.79% (active) | -42.3% (active)
26 | CC(Nc1ncnc2ccc(-c3ccc4oc(N)nc4c3)cc12)c1ccccc1 (stereo not given) | 16.4% | -10.2% (active) | -24.9% (active) | -53.1% (active) | 3.34% (active) | -45.9% (active) | 18.4% | 13.3% | -48.2% (active) | 14%
27 | COc1ccc(NC2=C(I)C(=O)C(C)=C(C)C2=O)cc1 | 32.2% | 78.1% | 95% | 85.4% | 97.9% | 31.4% | 18.5% | 83.8% | 42.2% | 123%
